Luc counter: blocks Kinase-Glo luciferase, a counter-screen artifact; actives 0.28% (n = 200,000); Potency, µM (series often up to 38.3 µM), hits mostly inhibitors; Kinase-Glo luciferase, ATP luminescence, 8 min; Q27757; note: nearly all actives have a fitted effect of over 60% in size
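Light output from Kinase-Glo luciferase with luciferin and 10 uM ATP in 50 mM imidazole pH 7.2, KCl, MgCl2, Tween 20, BSA; compound pin-delivered, 8-min ambient incubation, then luminescence read.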
HttQ103 aggreg: inhibitors of mutant huntingtin aggregate formation in PC12 cells; PC12 HttQ103-GFP aggregates, Acumen cytometry, 40 h; Potency, µM (doses to about 46.1 µM), usual class: inhibitors; actives 1.1% (n = 220,000); AID 1688; note: nearly all actives have a fitted effect of over 60% in size
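Using laser scanning cytometry, GFP-positive aggregates were counted after lysis of PC12 cells induced with 100 nM tebufenozide to express HTT exon 1 Q103–GFP. Compounds were tested in titration.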
HTT ATP protect: cytoprotection in Huntington HTT-Q103 PC12 cell model. PC12 HTT-Q103 induced, cytoprotection, ATP luminescence, 40 h. Potency, µM (top dose mostly 56.4 µM), usual class: activators. actives 0.14% (n = 230,000). AID 1471; note: nearly all actives have a fitted effect of over 45% in size
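Huntington model: PC12 line, ecdysone-inducible HTTQ103 exon1–GFP, tebufenozide 100 nM. Test articles in a dose series. Endpoint luminescence from cellular ATP.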
ALDH1A1 block: ALDH1A1 (human) enzyme inhibition; P00352; Purified ALDH1A1, NADH fluorescence, propionaldehyde substrate; Potency, µM (highest dose often 75.3 µM), hits mostly inhibitors; actives 7.3% (n = 220,000); AID 1030; active = well fitted inhibition curve with a large enough effect, not every such curve was filed as active; inconclusive = small, poorly fitted or top-dose-only effect, or another doubt; inactive = no such curve, though single readings can be large or run the other way
Target sequence (P00352 whole entry, looked up): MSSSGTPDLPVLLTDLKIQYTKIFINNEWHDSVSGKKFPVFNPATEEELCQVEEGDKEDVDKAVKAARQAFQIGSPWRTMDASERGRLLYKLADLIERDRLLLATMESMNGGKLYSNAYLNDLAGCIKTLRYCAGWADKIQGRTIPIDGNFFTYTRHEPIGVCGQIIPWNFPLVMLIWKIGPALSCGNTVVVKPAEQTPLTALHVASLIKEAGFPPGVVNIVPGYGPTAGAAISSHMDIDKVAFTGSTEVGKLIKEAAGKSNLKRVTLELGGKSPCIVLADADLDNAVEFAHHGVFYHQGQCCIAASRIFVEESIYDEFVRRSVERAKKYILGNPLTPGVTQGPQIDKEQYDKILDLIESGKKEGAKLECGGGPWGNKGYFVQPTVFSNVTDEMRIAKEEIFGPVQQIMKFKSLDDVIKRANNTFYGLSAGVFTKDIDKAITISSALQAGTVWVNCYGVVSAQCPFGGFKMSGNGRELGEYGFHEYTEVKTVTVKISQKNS
HPGD inh: HPGD (human) dehydrogenase inhibition. P15428. purified HPGD, NADH fluorescence kinetic, PGE2 substrate. Potency, µM, actives largely listed as inhibitors. actives 4.3% (n = 150,000). AID 894; active = well fitted inhibition curve with a large enough effect, not every such curve was filed as active; inconclusive = small, poorly fitted or top-dose-only effect, or another doubt; inactive = no such curve, though single readings can be large or run the other way
Target sequence (P15428 whole entry, looked up): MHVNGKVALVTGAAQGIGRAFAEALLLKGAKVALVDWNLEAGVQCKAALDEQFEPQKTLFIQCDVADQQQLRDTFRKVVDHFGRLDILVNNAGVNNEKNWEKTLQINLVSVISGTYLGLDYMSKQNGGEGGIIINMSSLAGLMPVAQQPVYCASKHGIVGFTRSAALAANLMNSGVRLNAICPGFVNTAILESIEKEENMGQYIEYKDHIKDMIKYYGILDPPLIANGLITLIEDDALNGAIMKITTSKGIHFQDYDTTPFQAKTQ
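20 nM HPGD preincubated 15 min at room temperature with compound in 50 mM Tris-HCl pH 8, 0.01% Tween 20. Started with 1 mM NAD+ and 30 uM prostaglandin E2; NADH fluorescence (360/450 nm) read 5 times over 30-s intervals, last minus first.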
Lamin A splicing: changes lamin A minigene splicing in HeLa cells | Potency, µM (top dose mostly 46.1 µM), actives largely listed as inhibitors | HeLa LMNA splicing GFP/RFP minigene ratio, 48 h | actives 0.01% (n = 200,000); active = well fitted inhibition curve with a large enough effect in the signal ratio, with a control signal flat, not every such curve was filed as active; inconclusive = small, poorly fitted or top-dose-only effect, or effect the other way, or a change in a side signal; the % refers to the signal ratio
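S3 HeLa stable clones carrying a lamin A-EGFP splicing minigene plus DsRed2 were seeded at 600 cells/well in Opti-MEM with 2% FBS, pin-dosed and incubated 48 h at 37°C. Acumen cytometry (488 nm) gave the GFP/RFP total-intensity ratio.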
Large screens that a line does not name were inactive. Only some compounds are listed: those with a hit (about 9% of all), similar ones and a draw of the others. Unless noted, calls come from the whole dose curve; as a rule, active = well fitted curve in the direction sought with a large enough effect; inconclusive = small, poorly fitted or top-dose-only effect, or another doubt; inactive = no such curve, though single readings can be large; an effect the other way counts as inactive or inconclusive.

Cc1ccc(-c2c(C(=O)NCc3ccc(F)cc3)oc(=O)c3ccccc23)cc1	HTT ATP protect inconclusive, ALDH1A1 block 7.1µM
COc1ccc(N(CC(=O)Nc2c(C)cccc2C)S(=O)(=O)c2ccccc2[N+](=O)[O-])c(OC)c1	none (no result: HPGD inh, Lamin A splicing)
CC(C)CCN1C(=O)c2ccc(C(=O)NCC3CCCO3)cc2C1=O (configuration not stated)	ALDH1A1 block 4.5µM
O=C1CCC([N+](=O)[O-])C(c2ccc3c(c2)OCO3)N1 (configuration not stated)	none (no result: HPGD inh, Lamin A splicing)
CCOC(=O)c1c(C)[nH]c(O)c1C=Nc1ccc(Cl)cc1	none
O=C(CSc1ncn(-c2ccccc2)n1)Nc1nc2ccccc2s1	ALDH1A1 block 13µM, HPGD inh 22µM
CCOC(=O)C1(Cc2cccc(Cl)c2)CCCN(C(=O)c2ccc(C)nc2)C1 (configuration not stated)	none (no result: Luc counter, HPGD inh, Lamin A splicing)
COCCN1Cc2cccc(C(=O)NCc3ccccc3OC)c2C1=O	none
O=S(=O)(CC(O)COc1ccc(Br)cc1)c1ccccc1 (configuration not stated)	none (no result: Luc counter, ALDH1A1 block, HPGD inh, Lamin A splicing)
CCN(CC)S(=O)(=O)c1ccc(Cl)c(C(=O)Oc2cccc(-c3cnc4ccccc4n3)c2)c1	Lamin A splicing inconclusive
C=CCn1c(C)cc(C(=O)COc2ccc(S(=O)(=O)N3CCCC3)cc2[N+](=O)[O-])c1C	ALDH1A1 block 5µM
S=c1[nH]nc(-c2n[nH]c3c2CCC3)n1/N=C/C=C/c1ccco1	ALDH1A1 block 7.08µM (no result: Luc counter, HPGD inh, Lamin A splicing)
CCOc1ccc(-n2cc(-c3ccccc3)c3c(=O)[nH]cnc32)cc1	none (no result: HPGD inh)
O=C1NC(Nc2nccs2)(C(F)(F)F)C(=O)N1CCc1ccccc1 (configuration not stated)	none
CNc1ccc(O)cc1	ALDH1A1 block 2.2µM, HPGD inh 13µM (no result: Luc counter, HttQ103 aggreg, Lamin A splicing)
Cc1ccc(C(=O)Cn2c(NCCO)nc3ccccc32)cc1	none
CC[N+]1=CN(c2ccccc2)C(C)=CC1(C)C	Lamin A splicing inconclusive (no result: HTT ATP protect)
S=c1[nH]nc(CCc2ccc(Cl)cc2)o1	ALDH1A1 block inconclusive (no result: HTT ATP protect)
COc1ccc(NS(=O)(=O)c2ccc(NC(C)=O)cc2)c(OC)c1	Lamin A splicing inconclusive (no result: HPGD inh)
Cc1ccc(Nc2nc(CSc3nnnn3-c3ccccc3)cs2)cc1	HttQ103 aggreg inconclusive, ALDH1A1 block 8.91µM, Lamin A splicing inconclusive
COC(=O)C(C)Nc1cccc(Br)c1 (configuration not stated)	none (no result: Luc counter, ALDH1A1 block, HPGD inh, Lamin A splicing)
CCN1CCCc2cc(CN(CCN3CCOCC3)C(=S)Nc3ccccc3OC)ccc21	ALDH1A1 block inconclusive, Lamin A splicing inconclusive (no result: HPGD inh)
Cc1ccc(COc2ccsc2-c2n[nH]c(=S)n2C)cc1	ALDH1A1 block 20µM, HPGD inh inconclusive
COc1cccc(C2c3c(oc4ccccc4c3=O)C(=O)N2CCCN2CCOCC2)c1OC (configuration not stated)	none (no result: Luc counter, HttQ103 aggreg, ALDH1A1 block, HPGD inh, Lamin A splicing)
N#CC(C#N)=C1c2cc(S(N)(=O)=O)ccc2-c2ccc(S(N)(=O)=O)cc21	ALDH1A1 block 7.94µM (no result: HPGD inh)
O=C(NN1CCOCC1)c1cccc(COc2cccc(Br)c2)c1	none (no result: HPGD inh)
CN(C)c1nc(N(C)C)nc(N2CC(CCl)OC2=N)n1 (configuration not stated)	ALDH1A1 block inconclusive, Lamin A splicing inconclusive (no result: HPGD inh)
Cc1ccc(N/C=C2/Sc3ccccc3NC2=O)cc1	ALDH1A1 block 22µM, Lamin A splicing inconclusive (no result: HPGD inh)
COc1ccc(/C=N/NC(=S)N[C@H]2CC3CCC2C3)cc1 (some centres not stated)	ALDH1A1 block inconclusive (no result: Luc counter, HPGD inh, Lamin A splicing)
COc1ccc(C(=O)NCc2nnc(SCC(=O)N3CCc4ccccc43)o2)cc1OC	none
O=[N+]([O-])c1cccc(Cl)c1	ALDH1A1 block 25µM (no result: Luc counter, HttQ103 aggreg, Lamin A splicing)
CC(C)Nc1ncnc2c1cnn2-c1ccccc1	ALDH1A1 block inconclusive, HPGD inh inconclusive, Lamin A splicing inconclusive
O=C(CN1C(=O)CCC1=O)Nc1nc(-c2ccc(Oc3ccccc3)cc2)cs1	HPGD inh 18µM
Cn1c(SCc2ccc(Cl)cc2)nnc1C1CC1	HTT ATP protect inconclusive, ALDH1A1 block 11.9µM (no result: HPGD inh)
Cc1ccccc1N=C1NC(=O)CS1	none
COC(=O)c1ccc(C(=S)N2CCOCC2)cc1	ALDH1A1 block 10µM, HPGD inh 28µM
CCCCNC(=S)Nc1ccc2nc3n(c(=O)c2c1)CCCCC3	HPGD inh 14µM, Lamin A splicing inconclusive
CC(C)NC(=O)c1onc(CSc2ccc(F)cc2)c1C(=O)O	ALDH1A1 block inconclusive, HPGD inh 39.8µM
Cc1csc(/N=C/c2ccc([N+](=O)[O-])cc2)n1	ALDH1A1 block 11µM
O=C(COC(=O)c1cc(=O)[nH]c2ccccc12)Nc1cccc(S(=O)(=O)N2CCOCC2)c1	none (no result: Luc counter, ALDH1A1 block, HPGD inh, Lamin A splicing)
CCCn1cnc2scc(-c3ccc(C)cc3)c2c1=O	Lamin A splicing inconclusive (no result: HPGD inh)
COc1ccc(OCC(=O)Nc2nccs2)cc1	Luc counter 10µM (no result: HPGD inh, Lamin A splicing)
COc1cccc(NC(=O)Cc2nc(-c3ccccc3)sc2-c2ccc(C)cc2)c1	ALDH1A1 block 25.1µM, HPGD inh inconclusive, Lamin A splicing inconclusive (no result: HTT ATP protect)
COc1ccc(NC(C)c2cc(Cl)ccc2O)cc1 (configuration not stated)	ALDH1A1 block 22.4µM, HPGD inh inconclusive
O=S(=O)(c1ccccc1)N1CCC2(CCN(c3ccncc3)CC2)CC1	HTT ATP protect inconclusive (no result: HttQ103 aggreg, Lamin A splicing)
Cc1ccc(C(=O)O/N=C/c2c(C(F)(F)F)nn(C)c2Sc2ccc(Cl)cc2)cc1	HttQ103 aggreg 13µM
COc1ccc(NS(=O)(=O)c2cc(NC(=O)CC3CCCC3)ccc2N2CCOCC2)cc1	ALDH1A1 block 3.2µM (no result: HPGD inh)
N/C(=N\c1nc(CSc2nnnn2-c2ccccc2)cc(=O)[nH]1)Nc1ccccc1	ALDH1A1 block 5.01µM, Lamin A splicing inconclusive (no result: HPGD inh)
CNc1oc(Cc2ccccc2)nc1S(=O)(=O)c1ccccc1	ALDH1A1 block 25µM
COc1ccccc1NS(=O)(=O)c1cc(NC(=O)c2cc[n+]([O-])cc2)ccc1N1CCCC1	ALDH1A1 block 7.9µM (no result: HPGD inh)
CCCCc1cc(=O)oc2cc(C)cc(O)c12	HttQ103 aggreg inconclusive, ALDH1A1 block 8.91µM
COc1ccc(NC(=S)Nc2ncccc2C)cc1OC	ALDH1A1 block 25µM, Lamin A splicing inconclusive (no result: HTT ATP protect, HPGD inh)
Cc1cc(C(=O)Cn2nnc3ccccc3c2=O)c(C)n1-c1ccccc1F	HttQ103 aggreg inconclusive, ALDH1A1 block inconclusive, HPGD inh inconclusive, Lamin A splicing inconclusive
O=C1CC(Sc2nnnn2-c2ccccc2)C(=O)N1c1cccc(Cl)c1 (configuration not stated)	HttQ103 aggreg 22µM, ALDH1A1 block 0.79µM, HPGD inh 32µM
O=C(Cn1cnc(S(=O)(=O)N2CCCC2)c1)Nc1cccc(Br)c1	none (no result: Luc counter, HttQ103 aggreg, HTT ATP protect, ALDH1A1 block, HPGD inh)
CN1CCC(=NNC(=O)CSCc2ccccc2)CC1	ALDH1A1 block 25.1µM

High-throughput results (PubChem)
